# In all, about 2,300 compounds went through this assay and about 1,000 (43%) were called active. So high a share suggests a set chosen from earlier hits. The list shows a part of the results. Measured potencies and affinities stand elsewhere. A number with no mark means an inactive call. The rule behind the calls is not given here.
# Test: modified counter assay using GFP fluorescence, PhoP regulon inhibitor project, dose response (AID 1985)
# Settings: S. Typhi, 4 h; series mostly up to 150 µM; inhibition: at the top concentration
row,Compound,inhibition
1,CCOc1cc(CNC(C)(C)CO)cc(Br)c1OCc1ccc(Cl)cc1Cl,32.3%
2,COc1cc(CNC2CCCC2)cc(Cl)c1OCc1ccccc1Cl,-28.1%
3,OCCCCNCc1ccc(OCc2ccccc2Cl)cc1,23.7%
4,CCOC(=O)c1c(C)[nH]c(C(=O)CN2C(=O)NC(C)(c3ccc4ccccc4c3)C2=O)c1C (centres undefined),-6.21%
5,Cc1cc(=O)oc2ccc(OCC(=O)N3CCC(C)CC3)cc12,14.8%
6,O=C(O)COc1ccc(F)cc1Br,3.92%
7,O=C(COc1ccc(Cl)cc1)N1CCN(C2CCCC2)CC1,-26.3%
8,CC1CC1C(=O)Nc1nc2ccc(S(C)(=O)=O)cc2s1 (centres undefined),6.02%
9,CCOC(=O)Cc1csc(NC(=O)c2ccc(S(=O)(=O)N3CCCC3)cc2)n1,-6.85%
10,Cc1ccc(-c2nc(C(=O)NCCCN(C)C)cc3c2[nH]c2ccccc23)cc1,15.2%
11,O=C(Cn1cnc2cc([N+](=O)[O-])ccc2c1=O)Nc1ccccc1Cl,4.55%
12,O=C(Nc1nccs1)c1ccc(Cl)cc1[N+](=O)[O-],2.12%
13,CCCCNC(=S)Nc1ccc([N+](=O)[O-])cc1,37.9%
14,O=C(NCCCN1CCOCC1)C(C(=O)c1ccccc1)n1ccccc1=O (centres undefined),25.3%
15,COc1cc(CNc2ccc(N3CCN(C(C)=O)CC3)cc2)ccc1OCc1ccccc1,-2.24%
16,COc1ccc(CNCCc2c[nH]c3ccccc23)c(OC)c1C,0.46%
17,COc1cc(CNCCc2c[nH]c3ccccc23)ccc1OCc1ccccc1F,8.11%
18,O=C(Cn1c(C(F)(F)F)nc2ccccc21)NCCCN1CCOCC1,-22.6%
19,Cc1ccc(S(=O)(=O)N(Cc2n[nH]c(=S)n2-c2ccccc2)c2ccccc2)cc1,-23%
20,COc1ccccc1OCc1nnc(SCC(=O)NCc2ccco2)n1Cc1ccco1,-24.1%
21,O=C(Nc1ccc(Br)cc1)N1CCCCC1,22.6%
22,O=C(Cn1nc(Cl)nc1Cl)c1ccc([N+](=O)[O-])cc1,27.9%
23,COc1ccc(C(=O)NNS(=O)(=O)c2ccccc2)cc1OC,-24%
24,CN(C)S(=O)(=O)c1cccc(NC(=O)c2cnccn2)c1,10.4%
25,COc1cc(C(=O)NC(=S)Nc2cccc3nc(C)ccc23)cc(OC)c1OC,-5.39%
26,CCn1c(CNC(=O)c2ccc(OC)cc2)nnc1SC,1.63%
27,CCOc1ccc2nnnn2n1,-9.4%

row,Compound,inhibition
1,COc1ccc2c(c1)cc1n2CCN=C1N,-17.6%
2,CCC(C)(C)NC(=O)COc1ccc(C(=O)c2ccccc2)cc1,-7.83%
3,Cc1ccc(OCC(=O)N2CCN(S(C)(=O)=O)CC2)cc1,-33.7%
4,COCCCNC(=O)c1cc(OC)c(OC)c(OC)c1,10.2%
5,CCOCCCNC(=O)C(c1ccc(OC)cc1)N(Cc1cccs1)C(=O)c1ccccn1 (centres undefined),9.15%
6,Cc1oc2nc(SCCCC(=O)NCCCO)nc(N)c2c1C,-14.7%
7,COc1cc(C(=O)Nc2ccc3c(c2)OCCO3)ccc1OC(C)C,28.5%
8,CCCC(C(=O)NCC1CCCO1)N(Cc1ccco1)C(=O)CNS(=O)(=O)c1ccc(F)cc1 (centres undefined),23%
9,O=C1c2ccccc2C(=O)N1CCC(c1ccccc1)c1ccco1 (centres undefined),-29.2%
10,O=c1oc2ccccc2c(O)c1C(c1ccccn1)c1c(O)c2ccccc2oc1=O,13.5%
11,O=C(CC(=O)NCc1ccccc1)NCc1ccccc1,-27.6%
12,S=C(Nc1ccccc1Cl)N(Cc1ccccc1)Cc1ccccn1,-19.1%
13,O=C(NC(=O)c1ccccc1)OCC1CCCN2CCCCC12 (centres undefined),0.4%
14,Cc1cc(C)c2nc(/N=C(\N)NC(=O)c3ccccc3)nc(C)c2c1,-14.7%
15,CC(C)(C)c1ccc(C(=O)NNC(=O)Cc2ccccc2)cc1,-18.7%
16,O=C(c1cccs1)N1CCN(S(=O)(=O)c2ccccc2)CC1,-1.71%
17,O=C(CCCc1ccccc1)Nc1cccnc1,21.9%
18,Cc1cc(C(=O)Nc2cccnc2)on1,-8.91%
19,CCOC(=O)c1ccc(NC(=O)c2cc3c(s2)CCC3)cc1,-14.7%
20,Cc1cc(C)c([C@@H]2C[C@H]3CN(C4CCCC4)C(=O)[C@]34CCCN24)c(-n2cccn2)c1,7.68%
21,O=C(CCCOc1ccc(Cl)cc1Cl)NNC(=O)C1CCC1,32.7%
22,CC(C)(C)c1ccc(OCCCNC2CCCC2)cc1,19.2%
23,CCOc1ccc(NC(=O)c2ccc(N)cc2)cc1,22.8%
24,CSCCC(NC(=O)c1ccc(Br)cc1)C(=O)O (centres undefined),-19.7%
25,CCCOc1ccc(C(=O)NNC(=S)NC(=O)c2ccco2)cc1,37.2%
26,Cc1ccc(CCNC(=O)C2CCN(S(=O)(=O)N3CCCC3)CC2)cc1,2.57%
27,O=C1C=C(c2ccc(Cl)cc2)C(=O)N1Nc1ccccc1,-5.69%

row,Compound,inhibition
1,CCCn1c(SCc2ccc(Cl)cc2)nc2c1c(=O)[nH]c(=O)n2C,-8.46%
2,CN1CCCN(C(c2ccccc2)c2ccc(Cl)cc2)CC1 (centres undefined),20.4%
3,Cc1c(C(=O)Nc2ccncc2)sc2nc(-c3ccc(F)cc3)cn12,5.26%
4,COc1cccc(CNc2nn[nH]n2)c1OC,5.63%
5,Fc1ccc(NC(=S)NCc2ccccc2Cl)cc1,9.03%
6,Clc1ccc(CNCc2cccs2)cc1Cl,-13.4%
7,COc1ccccc1CNC(=O)COC(=O)CCC(=O)c1cccs1,11.2%
8,Fc1ccccc1CSc1ccc(-c2ccco2)nn1,2.22%
9,O=C(O)CCSCc1ccccc1F,12%
10,COc1ccc2[nH]cc(CC(=O)O)c2c1,-1.77%
11,COc1ccc(C2=NN3C(C2)c2ccccc2OC3c2cccs2)cc1 (centres undefined),9.41%
12,O=C(CSc1cccc2cccnc12)Nc1ccc(S(=O)(=O)N2CCOCC2)cc1,20.2%
13,O=C(O)COc1ccccc1/C=N/NC(=O)c1cccc(S(=O)(=O)N2CCOCC2)c1,28%
14,Cn1c(-c2ccc(Cl)cc2)cnc1N,-30.5%
15,O=[N+]([O-])c1ccc(-c2cnc(NO)nc2)cc1,20.5%
16,COc1cccc(C(=O)N(CN2CCCC2=O)c2cc(C)on2)c1,-12.3%
17,N#Cc1ccc(C2=NC(C(F)(F)F)(C(F)(F)F)c3c(n(Cc4ccco4)c(=O)[nH]c3=O)N2)cc1,-13.8%
18,COc1ccc(NC(=O)C2CCCN(C(=O)NC3CCCCC3)C2)cc1OC (centres undefined),-14.7%
19,Cc1ccc(S(=O)(=O)NCC(=O)OCN2C(=O)c3ccccc3C2=O)cc1,-33.3%
20,CCN1CCN(c2nc3ccccc3nc2C(C#N)S(=O)(=O)c2ccc(C)cc2)CC1 (centres undefined),1.64%
21,COc1ccc(-c2cc(=NCC(=O)O)c3ccccc3o2)cc1,7.24%
22,CCOC(=O)C(NC(C)=O)(Nc1cccc(F)c1)C(F)(F)F (centres undefined),-16.7%
23,CC(=O)Nc1cccc(NC(=O)Nc2ccc(C)c(Cl)c2)c1,17.6%
24,O=C(Nc1cccc(F)c1)NC1CCCCC1,31.8%
25,Cc1nc(NC2=NCN(CCCN3CCOCC3)CN2)nc2c(C)cccc12,18%
